Screens as filed in PubChem.
12-LOX inh – inhibitors of human 12S-lipoxygenase ALOX12; P18054; purified 12hLO, xylenol orange hydroperoxide absorbance; Potency, µM (titrated, usually from 108 µM), inactives show top-dose activity change, negative = inhibition, actives largely listed as inhibitors; hit rate 1.1% among 580,000
Target sequence (P18054 whole entry, looked up): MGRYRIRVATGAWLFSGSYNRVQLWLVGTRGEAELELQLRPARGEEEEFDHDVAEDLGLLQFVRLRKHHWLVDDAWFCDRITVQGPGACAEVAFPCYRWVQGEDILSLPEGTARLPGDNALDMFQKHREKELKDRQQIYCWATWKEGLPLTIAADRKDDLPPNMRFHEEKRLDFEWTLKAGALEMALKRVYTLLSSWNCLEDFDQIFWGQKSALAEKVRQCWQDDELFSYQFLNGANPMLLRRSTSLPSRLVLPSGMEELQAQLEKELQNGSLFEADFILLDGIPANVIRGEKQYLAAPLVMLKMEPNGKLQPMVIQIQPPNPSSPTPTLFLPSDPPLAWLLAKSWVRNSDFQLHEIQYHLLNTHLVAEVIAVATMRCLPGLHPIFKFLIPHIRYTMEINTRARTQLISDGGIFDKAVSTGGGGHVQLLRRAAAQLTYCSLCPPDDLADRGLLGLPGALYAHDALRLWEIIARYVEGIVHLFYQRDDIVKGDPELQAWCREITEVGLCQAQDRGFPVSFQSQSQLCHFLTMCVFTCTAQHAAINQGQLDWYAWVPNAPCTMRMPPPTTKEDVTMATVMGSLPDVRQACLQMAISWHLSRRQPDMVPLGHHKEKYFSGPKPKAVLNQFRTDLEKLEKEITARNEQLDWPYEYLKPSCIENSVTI
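Purified human 12hLO at 150 nM in 25 mM Hepes, 0.01% Triton X-100, pH 7.0, preincubated 15 min at room temperature with compound. Reaction started with 40 uM arachidonic acid, 30 min at room temperature. Hydroperoxide measured by Fe-xylenol orange, 573/405 nm absorbance ratio.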
ELG1 DNA repair – inhibitors of ELG1-dependent DNA repair in HEK293T cells | HEK293T ELG1-luciferase reporter, luminescence, 16 h; DNA damage induced by 5-fluorouridine | Potency, µM (doses to about 46.1 µM), inactives show at the highest dose activity change, negative = inhibition, actives largely listed as inhibitors | hit rate 2.3% among 330,000 | AID 504467; further: nearly all actives have a fitted effect of over 55% in size
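Cells (2,000 per well) received 5-fluorouridine plus test compound or DMSO and were incubated 16 hr at 37 °C, 5% CO2. Luciferase activity was read by luminescence 30 min after ONE-Glo addition; signal suppression marked inhibition of damage-induced ELG1 function.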
VP16 counter – counter-screen for ROR gamma inhibitors: Gal4-VP16 reporter | Drosophila S2 Gal4-VP16 UAS-luciferase, luminescence, 20 h | hit rate 3.5% among 310,000 | AID 2546 | Potency, µM (highest dose often 53.6 µM), for the others: at the top dose activity, negative = inhibition, actives largely listed as inhibitors;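 further: Gal4-VP16 expression switched on by copper sulfate through the metallothionein promoter; nearly all actives have a fitted effect of over 50% in size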
RORg inh – inhibitors of mouse ROR gamma transcriptional activity. P51450. Drosophila S2 Gal4-RORgamma UAS-luciferase reporter, 20 h. Potency, µM (doses to about 53.6 µM), for inactives: top-dose activity change, negative = inhibition, hits mostly inhibitors. hit rate 5.4% among 310,000; further: nearly all actives have a fitted effect of over 60% in size
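Drosophila Schneider cells stably carrying a metallothionein-driven Gal4 DBD–ROR gamma fusion and a UAS-Photinus luciferase reporter were exposed to compound for 1 hr, then induced with copper sulfate (700 uM final) for 20 hr at ambient temperature before luminescence reading.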
DT40 TDP1 no CPT – qHTS for Inhibitors of human tyrosyl-DNA phosphodiesterase 1 (TDP1): qHTS in cells in absence of CPT. DT40 Tdp1-/- hTDP1 cells, no CPT, ATP luminescence, 48 h. Potency, µM (series often up to 46.2 µM), for the others: top-dose activity change, negative = growth inhibition, most hits filed as inhibitors. hit rate 15% among 420,000; further: nearly all actives have a fitted effect of over 55% in size
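Cells were dispensed at 400 per well, compounds added by pin tool, plates incubated ≥48 hr at 37 °C, then CellTiter-Glo added for 30 min at room temperature before luminescence reading. Line: DT40 Tdp1-/- complemented with hTDP1; camptothecin omitted.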
DT40 TDP1 CPT – growth inhibition of DT40 Tdp1-/-;hTDP1 cells with camptothecin (screen for TDP1 inhibitors) | chicken DT40 Tdp1-/-;hTDP1 cells + 20 nM CPT, ATP luminescence, 48 h | Potency, µM (titrated, usually from 46.2 µM), without a hit: top-dose activity change, negative = growth inhibition, most hits filed as inhibitors | hit rate 12% among 420,000 | AID 686979; further: nearly all actives have a fitted effect of over 55% in size
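Cell growth measured by CellTiter-Glo luminescence after a minimum 48 h, 37 C compound exposure with 20 nM CPT in Tdp1-knockout DT40 cells stably expressing hTDP1, seeded 400/well; qHTS titration format.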
The depositor's hits bear a star; i = inactive; u = inconclusive; x = not tested or not shown; [ ] = dose if it differs, or a comment. Sampled rows, rich in hits. Any-hit rate of the full collection: about 15%. The call rests on the fitted dose curve; in most records, active means well fitted curve in the direction sought with a large enough effect; inconclusive means small, poorly fitted or top-dose-only effect, or another doubt; inactive means no such curve, though single readings can be large; an effect the other way counts as inactive or inconclusive. On the % scale 0 is the no-effect control and ±100 the full control effect; potency means the concentration at half of the fitted maximal effect.

SMILES	12-LOX inh	ELG1 DNA repair	VP16 counter	RORg inh	DT40 TDP1 no CPT	DT40 TDP1 CPT
O=C(COc1ccc(-n2cnnn2)cc1)NC1CC1	0.5%	x	x	x	x	x
COc1ccc(-c2c(-c3ccc(OCC(=O)NN)cc3O)n[nH]c2C(F)(F)F)cc1	u	-5.0%	4.47µM*	6.31µM*	-17.8%	-2.3%
Cc1ccc(NC(=O)C2CC(=O)N(C(C)c3ccccc3)C2)cc1 (stereo not drawn)	u	23.0%	x	x	-22.0%	-3.7%
CC1(c2ccccc2)CCCN(C(=O)c2ccnc(-n3cnnc3)c2)C1 (stereo not drawn)	-9.3%	x	x	x	x	x
Cc1ccc(C(=O)Nc2ccc(S(=O)(=O)N(Cc3ccccc3)c3ccccc3)cc2)cc1	-14.8%	x	x	x	23.1µM*	16.4µM*
CCn1c(SCC(=O)Nc2ccc(Cl)cn2)nc2ccccc21	-6.5%	x	x	x	x	x
CS(=O)(=O)c1ccc(C(=O)OCc2nnc(-c3ccccc3)o2)cc1[N+](=O)[O-]	0.9%	26.1%	12.6µM*	15.8µM*	10.3µM*	3.66µM*
COC(=O)C(NC(=O)c1ccccc1)C(C)(C)SCc1ccccc1 (stereo not drawn)	u	x	x	x	18.4µM*	u
C=CCn1c(COc2ccccc2)nc2ccccc21	8.9%	u	u	u	23.1µM*	u
Cc1c(CC(=O)NC[C@@H](C)O)c(=O)oc2cc(O)c(Cl)cc12	-7.9%	x	x	x	x	x
COc1ccc(N2C(=O)c3ccc(C(=O)Nc4cc(OC)ccc4OC)cc3C2=O)cc1	1.0%	-5.7%	3.1%	-1.3%	-14.9%	1.0%
CC(C)CCN(Cc1ccco1)C(=O)c1cc2c(Cl)nc3ccccc3c2s1	-15.4%	x	x	x	16.4µM*	u
CCOC(=O)N1CCN(C(=S)NC(=O)C2CCCC2)CC1	-1.9%	15.4%	-7.5%	-34.7%	5.7%	0.3%
COC(=O)c1ccc(C(=O)N2CCCC(Nc3ccc(C(C)C)cc3)C2)nc1 (stereo not drawn)	u	-2.7%	-4.7%	6.2%	-13.5%	u
C/C(=N/NC(=O)c1ccncc1)c1ccccc1	u	u	-4.5%	1.5%[1.91 µM]	-4.7%	4.1%
CCOC(=O)/C(Sc1nc(-c2ccccc2)cc(-c2ccccc2)c1C#N)=C(\C)O	-8.0%	-9.0%	-7.3%	u	29.1µM*	-22.7%
Cn1cc(C(=O)N/N=C/c2ccc3c(c2)OCO3)c2ccccc21	0.0%	6.8%	10.0%	-14.5%	5.17µM*	7.31µM*
CN(C)CCNc1ncnc2c1sc1nc(-c3ccccc3)c3c(c12)CCCC3	u	u	2.82µM*	u	23.1µM*	u
CCOC(=O)c1cccc(NS(=O)(=O)c2cc(-c3nn(CC)c(=O)c4c3CCCC4)ccc2C)c1	21.3%	x	x	x	x	x
Cc1ccc(C#N)c(SCc2nnc(-c3ccc(Cl)cc3)o2)n1	1.7%	u	u	3.55µM*	u	u
CCOC(=O)Cc1c(C)nc2c(-c3ccc(Cl)cc3)c[nH]n2c1=O	0.0%	u	15.8µM*	5.62µM*	u	u
COc1ccc(Cl)cc1NC(=O)CSc1ccc(-c2sc(C)nc2C)nn1	-18.8%	x	x	x	10.3µM*	13µM*
NS(=O)(=O)c1cccc(NC(=O)CSc2nc3ccccc3c(=O)n2CCCN2CCOCC2)c1	-1.0%	-7.2%	-12.8%	31.9%	-6.4%	3.8%
NC(c1ccccc1)c1csc(NC(=O)NCCc2ccccc2)n1 (stereo not drawn)	-8.1%	x	x	x	u	u
Cn1ncc(Cl)c1C(=O)Nc1ccncc1	0.0%	-12.9%	4.6%	17.4%	-10.8%	-3.1%
SMILES	12-LOX inh	ELG1 DNA repair	VP16 counter	RORg inh	DT40 TDP1 no CPT	DT40 TDP1 CPT
Cc1nn2c(=O)cc(COC(=O)c3ccc(NC(=O)C4CCCCC4)cc3)nc2s1	u	x	x	x	9.2µM*	u
Cc1noc(C)c1S(=O)(=O)N(C)C1CCCc2ccccc21 (stereo not drawn)	65.6%[176 µM]	x	x	x	x	x
O=c1c(O)c(-c2ccc(O[C@@H]3O[C@H](CO)[C@@H](O)[C@H](O)[C@H]3O)c(O)c2)oc2cc(O)cc(O)c12	-4.3%	x	-2.8%	0.5%	x	x
COC(=O)CC1C(=O)NCCN1S(=O)(=O)c1ccc(Cl)cc1C(F)(F)F (stereo not drawn)	18.6%	x	x	x	x	x
CC(C)CNC1=CC(=O)CC(c2ccco2)C1 (stereo not drawn)	-25.3%	-1.4%	2.6%	-2.5%	-5.0%	-25.7%
CCN(CC)C(=O)COC(=O)c1ccccc1-c1ncc(-c2ccc(F)cc2)o1	30.1%	x	x	x	x	x
Nc1nccnc1C(=O)Nc1cccc(NC(=O)c2ccccc2)c1	9.1%	x	x	x	x	x
CCCCCCCCSC1=CC(=O)C(OC)=C(OC)C1=O	u	x	x	x	1.03µM*	1.16µM*
COc1cccc(C(C)NC(=S)NCc2ccc(Cl)cc2)c1 (stereo not drawn)	-20.2%	u	u	6.31µM*	-22.1%	15.8%
CNC(=O)c1ccccc1Sc1ccc2c(/C=C/c3ccccn3)n[nH]c2c1	x	x	x	x	2.66µM*	4.22µM*
CCOc1ccc(/C=N/NC(=O)c2ccccc2C)cc1CN1CC2CC(C1)c1cccc(=O)n1C2 (stereo not drawn)	-18.8%	-11.4%	x	x	23.1µM*	u
Cc1ccc2nc(N3CCN(C(=O)c4cccs4)CC3)c(C#N)cc2c1	u	-28.8%	2.3%	4.2%	14.6µM*	20.6µM*
CCSc1nc2c(c(=O)[nH]c(=O)n2C)n1Cc1ccccc1Cl	31.6µM*	x	x	x	x	x
O=C(NCCC1=CCCCC1)c1c(O)nc2ccccn2c1=O	-0.1%	u	18.0%	1.8%	14.6µM*	11.6µM*
CC(Sc1nnnn1C1CC1)C(=O)c1c[nH]c2ccccc12 (stereo not drawn)	25.3%	x	x	x	x	x
CCOc1ccc(NC(=O)c2sc3nc4n(c(=O)c3c2C)CCCC4)cc1	11.8%	x	x	x	13µM*	20.6µM*
Cc1ccc(NC(=O)N2CCCCCCNC(=O)[C@@H]3CCCC[C@@H]32)cc1C	9.7%	x	x	x	x	x
Cc1ccc(NS(=O)(=O)c2ccc(C(=O)N3CC(C)CC(C)C3)cc2)cc1 (stereo not drawn)	-25.3%	-5.8%	x	x	16.4µM*	20.6µM*
CCN(C(=O)CSc1nnc(Nc2ccccc2)s1)C1CCS(=O)(=O)C1 (stereo not drawn)	-8.5%	2.4%	-15.5%	14.1%	1.0%	-3.1%
COc1ccc(C(=O)NC(Cc2c[nH]c3ccccc23)C(=O)O)cc1 (stereo not drawn)	0.0%	8.5%	0.7%	-20.1%	6.1%	-4.2%
COc1ccc2[nH]c3c(c2c1)CCNC31CCN(C(=O)c2c(C)noc2C)CC1	-4.9%	x	x	x	x	x
Cc1ccc(C(=O)COC(=O)c2cc(-c3cccs3)nc3ccccc23)cc1	-24.9%	x	x	x	18.4µM*	u
CCOc1ccc(-n2cc(-c3ccccc3)c3c(=O)[nH]cnc32)cc1	u	-11.9%	-6.0%	-15.6%	u	-5.6%
Cc1nc2ccccc2nc1CS(=O)(=O)C(C)C(=O)N1CCCC1 (stereo not drawn)	-4.4%	x	x	x	x	x
